Screening results deposited in PubChem by several laboratories.
Cav3 T inh: human Cav3.2 channel inhibition, primary screen | AID 449739 | Cav3.2-expressing cells, Fluo-4 calcium fluorescence FDSS; stronger effect = lower value | B-score at 10 µM | 100,000 compounds, 4% hits;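 active = single-dose well whose peak fluorescence ratio is a statistical outlier from its plate by either plate-standardised score or position-corrected B-score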
CYP2C9 inh: human CYP2C9 inhibition. P11712. CYP2C9 Supersomes, luciferin-H conversion, luminescence. inhibition, % at 5 µM. 96,000 compounds, 20% hits;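 active = blocking of liver enzyme CYP2C9 beyond about 50% at 5 µM, limit read from the data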
CYP2C9 activ: increases human cytochrome P450 2C9 activity; P11712; recombinant CYP2C9, luciferin-H conversion, luminescence; stronger effect = higher value; factor 1 = untreated enzyme, 0 = blocked; activation factor at 5 µM; 96,000 compounds, 1.4% hits; AID 1024;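 active = activation factor of 2 or more for CYP2C9 at a 5 µM dose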
CYP2C19 inh: blocks human cytochrome P450 2C19; inhibition, % at 5 µM; CYP2C19 Supersomes, luciferin-H EGE luminescence, 30 min; 96,000 compounds, 21% hits;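 active = CYP2C19 inhibition above a set limit at 5 µM in the primary screen, cut at about 50% in these data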
CYP2C19 act: increases human CYP2C19 enzyme activity | P33261 | recombinant CYP2C19, luciferin-H EGE luminescence; stronger effect = higher value; 0 = fully inhibited enzyme, 1 = untreated enzyme | 96,000 tested, under 10 active | activation factor at 5 µM | AID 1025;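 active = activation factor of at least 2 at 5 µM in the primary screen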
Of the large screens only hits and unclear results are named; the others gave an inactive call. Hits are enriched below; roughly 27% of the tested compounds scored in any of these assays.

COc1ccccc1C(=O)NCCc1nc2ccccc2n1C	CYP2C19 inh 97
COc1ccccc1/C=c1\sc2nc(-c3ccccc3OC)nn2c1=O	none (no result: Cav3 T inh)
Cc1ccccc1CNC(=O)c1ccccc1N	none
COc1ccc(CNn2c(C)nc3ccccc3c2=O)cc1	CYP2C19 inh 96
Cc1nn(-c2ncc(C(F)(F)F)cc2Cl)c(=O)n1-c1ccccc1Cl	none
O=C(NC1CCCCC1)c1ccc(Cn2cc(Br)cn2)o1	CYP2C19 inh 62
N#Cc1ccsc1NC(=O)CSc1ncn[nH]1	none
CCOC(=O)c1c(-c2cccs2)csc1NC(=O)CN(CC)CC	CYP2C9 inh 75
COCCCNC(=S)NC1CC2CCCC(C1)N2Cc1ccco1 (stereo not given)	none
O=C(NCCn1cc(SCC(=O)N2CCOCC2)c2ccccc21)c1ccccc1	none
CCc1nnc(NC(=O)c2cccc(S(=O)(=O)N3CCc4ccccc43)c2)s1	none
Cn1c(C(=O)N2CCN(c3ncccn3)CC2)cc2c(=O)n(C)c3ccccc3c21	CYP2C9 inh 93
CCCCCNC(=O)Cc1cc(=O)[nH]c(=O)[nH]1	none
Cc1ccc(S(=O)(=O)N(Cc2cc3cc4c(cc3[nH]c2=O)OCCO4)CC2CCCO2)cc1 (stereo not given)	none
O=C(Nc1ccc(Cl)cc1)OCc1cncs1	CYP2C9 inh 89, CYP2C19 inh 98
CCCCSC1=C(C#N)C(c2ccccc2C)CC(=O)N1 (stereo not given)	none
O=C(COC(=O)c1ccccc1Nc1ccccc1)NCc1ccco1	none
CCOc1ccc(N(CC(=O)N2CCN(c3ccccc3)CC2)S(=O)(=O)c2c(C)noc2C)cc1	none
COC(=O)C1C(=O)C2=C(CC1C)NC(C)=C(C(=O)OC1CCCCC1)C2c1ccc(N(C)C)cc1 (stereo not given)	none (no result: CYP2C9 inh, CYP2C9 activ, CYP2C19 inh, CYP2C19 act)
O=C1c2cnccc2CN1Cc1ccccc1	none
COC(=O)c1ccccc1NC(=S)NC(=O)C1CC1	CYP2C19 inh 52.2
COc1ccc(S(=O)(=O)N2CCC(C(=O)NCc3ccco3)CC2)cc1	none
O=C(CSc1nc2ccccc2o1)NCc1ccco1	CYP2C19 inh 72
CC(=O)NCCn1c(SCC(=O)c2ccc(Cl)cc2)nc2ccccc2c1=O	none
Cc1ccc(C2=NN3C(C(=O)c4ccccc4)Oc4ccccc4C3C2)cc1 (stereo not given)	Cav3 T inh -7.3, CYP2C9 inh 69.6, CYP2C19 inh 81.7
Cc1cc(NC(=O)CCCC(=O)NCc2cccs2)no1	none
O=c1c(Cc2ccc(Cl)cc2Cl)c(O)ccn1Cc1ccc(Cl)cc1	CYP2C19 inh 54.5
CN(C)C=Nc1ncc2c3ccccc3n(Cc3ccccc3)c2c1C#N	none
CC1=C(C(=O)OCC2CCCO2)C(c2ccc(C)o2)C2=C(CC(c3ccc(N(C)C)cc3)CC2=O)N1 (stereo not given)	CYP2C9 inh 54.4, CYP2C19 inh 55.8 (no result: Cav3 T inh)
O=C1C=C(c2cccc(O)c2)CCC1	none (no result: CYP2C9 inh, CYP2C9 activ, CYP2C19 inh, CYP2C19 act)
Cc1cc(C(=O)N2CCN(S(C)(=O)=O)CC2)cs1	CYP2C19 inh 55.8
N#Cc1c(N)sc(=S)c2c1CCN(Cc1ccccc1)C2	CYP2C9 inh 69, CYP2C19 inh 74
CCCN1C2CCCC1CC(NC(=S)Nc1cc(C)ccc1C)C2 (stereo not given)	none (no result: CYP2C9 inh, CYP2C9 activ, CYP2C19 inh, CYP2C19 act)
Cc1ccc(S(=O)(=O)Nc2cc(C)nn2-c2ccccc2)cc1	CYP2C9 inh 99.6
Cc1cc(C)cc(-c2nc(-c3ccncc3)no2)c1	CYP2C19 inh 83
Cc1ccc(-n2nnc3c(SCC(=O)NCC4CCCO4)ncnc32)cc1 (stereo not given)	CYP2C9 inh 63.9
COc1cc2c(cc1OC)CN(C(=O)CCCN1C(=O)c3ccccc3C1=O)CC2	none
COc1ccc(-c2ncc3ccccn23)cc1	CYP2C19 inh 62
C/C(N)=C(/C#N)C(=O)CSc1nc2ccc(C)cc2[nH]1	CYP2C9 inh 63, CYP2C19 inh 88
C=C(C)Cn1c(COc2ccccc2)nnc1SCC(=O)O	none
COc1ccc(NC(=O)C2CCCN(S(=O)(=O)c3cccc4nonc34)C2)cc1 (stereo not given)	none
COc1ccc(NC(=O)c2ccc(-n3cccn3)nc2)cc1	none
O=C(Nc1cccnc1)c1cccc(S(=O)(=O)N2CCOCC2)c1	none
O=C1Nc2ccccc2/C1=C/C(=O)c1cccs1	CYP2C9 activ 2.5
O=C1CCC(/C=C/c2ccccc2)=NN1Cc1ccc(Cl)c(Cl)c1	CYP2C9 inh 73
COc1ccc(-c2cc(=Nc3ccc(C)cc3)c3ccccc3o2)cc1	CYP2C9 inh 52.9
N#Cc1nc(-c2ccc(F)cc2)oc1NCc1ccccc1	none
O=C(CCC(=O)NNC(=O)Nc1ccc(Cl)cc1)NCc1ccccc1	none
Cc1cccc(C)c1NC(=S)NNc1ncc(C(F)(F)F)cc1Cl	CYP2C19 inh 75
O=C(O)CC1Oc2ccc(Cl)cc2NC1=O (stereo not given)	CYP2C9 inh 55.4
O=C(Nc1ccccc1C(=O)N1CCN(Cc2ccccc2)CC1)c1ccccn1	CYP2C9 inh 67.2, CYP2C19 inh 85.1
CCOC(=O)/C(C#N)=C/c1ccc(OCC(=O)Nc2cc(C)ccc2C)c(OC)c1	none (no result: Cav3 T inh)
CCC(c1nnnn1C1CCCCC1)N(Cc1ccco1)Cc1cc2ccc(OC)cc2[nH]c1=O (stereo not given)	CYP2C9 inh 84, CYP2C19 inh 95
CCCCOCCCn1cnc2c([nH]c3cc(OC)ccc32)c1=O	none
CCOC(=O)C1CCCN(c2c(Nc3ccc(OCC)cc3)c(=O)c2=O)C1 (stereo not given)	none
CC1Cc2ccccc2N1C(=O)CSc1nnnn1C1CCCC1 (stereo not given)	CYP2C9 inh 57.5 (no result: Cav3 T inh)
O=C(CN(Cc1ccco1)S(=O)(=O)c1ccccc1)N/N=C/c1cccc(O)c1	none
c1ccc2c(c1)oc1c(N3CCN(Cc4ccc5c(c4)OCO5)CC3)ncnc12	CYP2C9 inh 86, CYP2C19 inh 82
CC1CCc2c(sc(NC(=O)C(=O)NCc3ccco3)c2C#N)C1 (stereo not given)	CYP2C9 inh 68
O=C(c1cc2c(ccc3ccccc32)o1)N1CCN(c2ncc(C(F)(F)F)cc2Cl)CC1	none
O=C(CSc1nc(SCC(=O)NCc2ccccc2)n(-c2ccccc2)n1)NCc1ccccc1	CYP2C9 inh 83, CYP2C19 inh 66
CN1C(=O)C2(c3ccccc31)N(C)CC(c1ccccn1)C21SC(=S)N(Cc2ccco2)C1=O (stereo not given)	Cav3 T inh -4.7
c1cc(-c2cc3cc(N4CCOCC4)ccc3o2)cs1	none (no result: CYP2C9 inh, CYP2C9 activ, CYP2C19 inh, CYP2C19 act)
N#Cc1ccc(CSc2nnc(Nc3ccccc3)s2)cc1	none
CCCNC(=O)CN(c1ccc(F)c(Cl)c1)S(C)(=O)=O	none
O=C(Nc1cc(S(=O)(=O)N2CCCC2)ccc1Cl)C1=COCCO1	CYP2C19 inh 52.5
COc1ccc(S(=O)(=O)NCCc2csc(C)n2)cc1C	CYP2C19 inh 74
COc1ccc(-n2cnnc2SCc2csc(-c3ccccc3)n2)cc1	CYP2C19 inh 75
CCOC(=O)c1c(N)sc(C(O)(C(F)(F)F)C(F)(F)F)c1-c1ccc(OC)cc1OC	Cav3 T inh -4.9, CYP2C9 inh 72, CYP2C19 inh 55
O=C(Nc1ccnc(-c2cccnc2)n1)c1ccc(Cl)cc1	none
CCOC(=O)N1CCN(C(=O)CSc2nc3c(cnn3-c3ccc(Cl)cc3)c(=O)[nH]2)CC1	CYP2C9 inh 68
